Hits are enriched below; roughly 0.42% of the tested compounds scored in any of these assays.
GAA inh = alpha-glucosidase (human) inhibition | P10253 | purified human GAA, 4-MU-alpha-glucoside fluorescence | Potency, µM (doses to about 76.9 µM), without a hit: top-dose activity change, negative = inhibition, actives largely listed as inhibitors | 200,000 compounds, 0.005% hits;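 further: plate controls were uninhibited enzyme wells for no effect and no-enzyme background for full effect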
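Human enzyme at 4 nM with 400 uM 4-methylumbelliferyl-alpha-D-pyranoside, citrate/phosphate buffer pH 5.0, 0.005% Tween-20, 20 min at room temperature. Compounds up to 77 uM. 4-MU fluorescence (Ex 365/Em 440) read after NaOH/glycine stop; AC50 from Hill fit.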
aGlu spleen mod = inhibitors or activators of human alpha-glucosidase in spleen homogenate | 240,000 compounds, 0.006% hits | human spleen homogenate, 4-MU-alpha-glucoside fluorescence | Potency, µM (top dose mostly 79.9 µM), inactives show top-dose activity change, negative = inhibition, most hits filed as inhibitors | P10253;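 further: 0% = enzyme with vehicle and -100% = no enzyme basal signal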
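AC50 values come from Hill-equation fits of concentration-response data, normalized to no-enzyme and full-activity controls. Enzyme source: 1 ug human spleen homogenate; 1 mM fluorogenic 4-MU glucoside, pH 5.0 citrate buffer, 37 C, 40 min.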
GAA glycogen mod = inhibitors or activators of human alpha-glucosidase glycogen cleavage | recombinant GAA, glycogen substrate, Amplex Red glucose oxidase fluorescence | Potency, µM (highest dose often 76.4 µM), for the others: at the highest dose activity change, negative = inhibition, most hits filed as inhibitors | P10253 | 300,000 compounds, 0.38% hits;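 further: 0% = full enzyme reaction and -100% = no-enzyme basal signal; the screen sought inhibitors and activators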
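Recombinant human alpha-glucosidase (4 nM final) hydrolysed bovine liver glycogen (30 ug) for 40 min at 37 C in pH 5.0 citrate/phosphate with 0.01% Tween-20. Released glucose detected by glucose oxidase/Amplex Red, Ex 573/Em 610 nm. Compounds up to 77 uM; AC50 from Hill fits.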
Lamin A splicing = modulators of lamin A splicing. HeLa LMNA splicing GFP/RFP minigene ratio, 48 h. Potency, µM (series often up to 46.1 µM), without a hit: at the highest dose ratio change, negative = inhibition, actives largely listed as inhibitors. 200,000 compounds, 0.01% hits. AID 1487; active means well fitted inhibition curve with a large enough effect in the signal ratio, with a control signal flat, not every such curve was filed as active; inconclusive means small, poorly fitted or top-dose-only effect, or effect the other way, or a change in a side signal; the % refers to the signal ratio
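S3 HeLa stable clones carrying a lamin A-EGFP splicing minigene plus DsRed2 were seeded at 600 cells/well in Opti-MEM with 2% FBS, pin-dosed and incubated 48 h at 37°C. Acumen cytometry (488 nm) gave the GFP/RFP total-intensity ratio.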
N370S GC mod = inhibitors or activators of N370S glucocerebrosidase for Gaucher disease; P04062; N370S GC spleen homogenate, 4MU-glucoside fluorescence; AID 2101; 330,000 compounds, 0.092% hits; Potency, µM (doses to about 59.4 µM), for inactives: at the top dose activity change, negative = inhibition, most hits filed as inhibitors;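 further: 0% = full enzyme activity and -100% = no enzyme basal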
Numbers without * were called inactive; u = inconclusive; x = no result shown; [ ] = dose if it differs, or a comment. Unless noted, the call rests on the fitted dose curve; in most records, active means well fitted curve in the direction sought with a large enough effect; inconclusive means small, poorly fitted or top-dose-only effect, or another doubt; inactive means no such curve, though single readings can be large; an effect the other way counts as inactive or inconclusive. Unless noted, on the % scale 0 is the no-effect control and ±100 the full control effect; potency means the concentration at half of the fitted maximal effect.

SMILES	GAA inh	aGlu spleen mod	GAA glycogen mod	Lamin A splicing	N370S GC mod
COc1ccc2c(c1)C(=O)[C@@H](OC(=O)N[C@H]1CCCc3ccccc31)[C@H](c1ccc(OC)c(Br)c1)O2	x	-13%	x	x	-1%
Nc1cc(S(=O)(=O)Nc2ccccc2Cl)ccc1N1CCOCC1	-3%	0%	4%	x	-6%
COc1cccc(-c2nc(N(C)C)c3ccccc3n2)c1	x	5%	x	u	-9%
Cc1ccc(-c2nc3ccccn3c2Nc2ccccc2)o1	7%	9%	7.9µM*	-17%	5%
Cc1ccc(CNC(=O)Cc2cccs2)cc1	-5%	-13%	2%	8%	4%
CCCC/C=C/[C@H](c1ccccc1)[C@H](CO)Cc1ccc([N+](=O)[O-])cc1	x	-4%	x	x	-7%
CCN(C(=O)c1coc(=O)c(Br)c1)c1ccc2c(c1)OCO2	u	3%	18µM*	u	15%
O=C(NNC(=S)NC(=O)c1ccccc1[N+](=O)[O-])c1ccccc1O	4%	3%	-11%	-15%[46 µM]	-2%
Cc1ccccc1N=C1NC(=O)CC(c2ccccc2)S1 (centres undefined)	1%	6%	11µM*	-11%	-5%
Cc1ccc(-c2nnc(Nc3ccc(O)cc3)c3ccccc23)cc1S(=O)(=O)N1CCN(C)CC1	x	x	16µM*	x	x
FC(F)(F)c1ccc2c(c1)NCC1CCCN21 (centres undefined)	3%	5%	6.3µM*	x	3%
CCOc1ccccc1N1C(=O)CC(N(O)c2ccccc2)C1=O (centres undefined)	-1%	5%	-12%	-3%	-9%
COc1ccc(O)c(/C=N/c2sc(C)c(C)c2C#N)c1	-8%	-8%	14µM*	-3%	4%
CCc1ccccc1Nc1ccc(C(=O)O)cc1N	-5%	-13%	3.1µM*	5%	6%
CC[C@H](C)[C@H](NC(=O)CNC(=O)[C@H](CCCNC(=N)N)NC(=O)[C@H](CO)NC(=O)[C@H](C)NC(=O)[C@H](Cc1ccc(O)cc1)NC(=O)[C@H](Cc1c[nH]c2ccccc12)NC(=O)[C@H](C)NC(=O)[C@@H]1CCCN1C(=O)[C@H](CC(N)=O)NC(=O)[C@@H](NC(=O)[C@H](CC(=O)O)NC(=O)[C@@H]1CCCN1C(=O)[C@@H](N)[C@@H](C)O)[C@@H](C)CC)C(=O)N[C@@H](CCCNC(=N)N)C(=O)N1CCC[C@H]1C(=O)N[C@H](C(=O)NCC(=O)N[C@@H](CCCNC(=N)N)C(=O)N[C@@H](Cc1ccccc1)C(N)=O)C(C)C	x	4%	x	x	-1%
COc1cc(C2C(C#N)=C(N)Oc3n[nH]c(-c4cccs4)c32)cc(OC)c1O (centres undefined)	x	8%	18µM*	x	-2%
NC(=O)c1ccc(N2CCN(c3ccc(O)cc3)CC2)c([N+](=O)[O-])c1	10%	-3%	5µM*	u	-9%
C#CCOCCOCCOCCNc1nc(N2CCN(C(=O)CCCCCCCCCCNC(=O)[C@H]([C@@H](C)CC)n3cc(CCCCCN)nn3)CC2)nc(N2CCN(C(=O)CCCCCCCCCCNC(=O)[C@@H]([C@H](C)CC)n3cc(CCCCCN)nn3)CC2)n1	x	x	x	x	18µM*
Nc1cc(S(=O)(=O)Nc2cc(Cl)ccc2Cl)ccc1N1CCCC1	x	-5%	18µM*	x	14%
Cc1ccc(Nc2cc(C)nc(-c3ccccc3O)n2)cc1	-11%	1%	-11%	u	u
CSc1ccc(-c2nc3cccc(C)n3c2Nc2ccc(Cl)cc2)cc1	x	x	5.6µM*	x	x
COc1cc(NS(=O)(=O)c2ccc([N+](=O)[O-])cc2)c2ncccc2c1	x	7%	x	x	16%
COc1ccc(CNC(=O)Nc2cccs2)cc1OC	-8%	2%	10µM*	13%	3%
C#CCOCCOCCOCCNc1nc(N2CCN(C(=O)CCCCCCCCCCNC(=O)[C@H](CO)n3cc(CCCSC)nn3)CC2)nc(N2CCN(C(=O)CCCCCCCCCCNC(=O)[C@H](CCCN=C(N)N)n3cc(C[C@@H](C)CC)nn3)CC2)n1	x	x	x	x	3.2µM*
Oc1ccc(N2CCN(C(c3ccncc3)c3nnnn3C3CCCC3)CC2)cc1 (centres undefined)	-8%	-11%	12µM*	-24%	-9%
SMILES	GAA inh	aGlu spleen mod	GAA glycogen mod	Lamin A splicing	N370S GC mod
Nc1cc(C(=O)O)ccc1Nc1ccccc1	u	3%	12µM*	30%	13%
O=c1[nH]c(CN2CCN(CCO)CC2)nc2ccccc12	-4%	-13%	3%	1%	2%
COCCCNC(=S)NNC(=S)Nc1ccc(F)cc1F	1%	0%	16µM*	1%	13%
Cc1cc(SCC(=O)c2ccc(O)c(O)c2)nc2ccccc12	-2%	5%	4.4µM*	-9%[46 µM]	-13%
CCNC(=S)N/N=C(\C)c1ccc2ccccc2c1	1%	6%	-13%	x	-5%
CCOC(=O)N1CCN(c2ccccc2OC)CC1	-4%	1%	8%	x	1%

Source: PubChem BioAssay
